Several values for one entry are separate records, joined by “and”; a condition that tells them apart may be missing. Equal values may be shown once. Hit rate of the full screen: of about 6,400 compounds, about 610 (9.5%) were called active. No stated cut-off is given here; in the data, active means activity change below about -70%; inconclusive means no clear call, values can overlap the other calls; inactive means above that. Shown is part of a subset that was picked to be rich in actives. Where a structure was tested more than once in an assay, its records may differ in their call.
assay: T. gondii ME49Luc in HeLa cells, luciferase assay, 72 h, no IFN-y (AID 1259421); details: stronger effect = lower value, concentration not given here

| Compound | activity change, negative = inhibition |
| --- | --- |
| Cc1cc(C)c(N(Cc2ccccc2)S(=O)(=O)c2ccc(OCCNC(=O)c3cc4ccccc4o3)cc2)c(C(=O)NO)c1 | -49.7% (inactive) |
| C#C[C@]1(O)CCC2C3CCC4=Cc5oncc5C[C@]4(C)C3CC[C@@]21C (stereo partly specified) | -82.2% (active) and -83.7% (active) |
| O=C(Nc1ccccc1-c1cn2c(CN3CCNCC3)csc2n1)c1cnc2ccccc2n1 | -11.3% (inactive) |
| CS(=O)(=O)N1CCN(Cc2cc3nc(-c4cccc5[nH]ncc45)nc(N4CCOCC4)c3s2)CC1 | -19.3% (inactive) |
| Cc1ccc2c(c1)C(=O)C1(O)CCN(c3ccccc3)C1=N2 (stereo unspecified) | 12.8% (inactive) |
| COC(=O)[C@H]1[C@H]2C[C@@H]3c4[nH]c5ccccc5c4CCN3C[C@H]2C[C@@H](OC(=O)c2cc(OC)c(OC)c(OC)c2)[C@@H]1OC | -2.54% (inactive) |
| NS(=O)(=O)c1cc2c(cc1Cl)NC(CC1CCCC1)NS2(=O)=O (stereo unspecified) | 18.7% (inactive) |
| CC(C)(C)c1cc(O)c(C(C)(C)C)cc1O | 7.89% (inactive) |
| C[C@H]1[C@H](C)CC[C@]2(C(=O)O)CC[C@]3(C)C(=CCC4[C@@]5(C)C[C@@H](O)[C@H](O)[C@@](C)(CO)C5CC[C@]43C)[C@H]12 (stereo partly specified) | 14.3% (inactive) |
| O=c1cc(-c2ccccc2)oc2cccc(O)c12 | 21.2% (inactive) |
| O=Cc1ccc(CO)o1 | 3.95% (inactive) |
| CCNC(=O)C1OC(n2cnc3c(N)nc(NCCc4ccc(CCC(=O)O)cc4)nc32)C(O)C1O (stereo unspecified) | 1.12% (inactive) |
| COc1ccc2c(c1)OCC(Cc1ccc(O)c(OC)c1)C2=O (stereo unspecified) | -0.0941% (inactive) |
| CCC1OC(=O)[C@H](C)C(=O)[C@H](C)[C@@H](OC2O[C@H](C)C[C@H](N(C)C)[C@H]2O)[C@](C)(OC)C[C@@H](C)C(=O)[C@@H](C)[C@@H]2N(CCCCn3cnc(-c4cccnc4)c3)C(=O)O[C@]12C (stereo partly specified) | -0.624% (inactive) |
| CO/N=C(\C(=O)N[C@@H]1C(=O)N2C(C(=O)O)=C(CSC(=O)c3ccco3)CS[C@H]12)c1csc(N)n1 | 17.6% (inactive) and -30.2% (inactive) |
| Cc1cc2ncc(-c3ccccc3)nc2cc1C | 459% (inactive) |
| COc1cc(OC)c(/C=C/S(=O)(=O)Cc2ccc(OC)c(NCC(=O)O)c2)c(OC)c1 | -46.4% (inactive) |
| O=C(CN1CCNCC1)NC1CCCCC1 | -5.36% (inactive) |
| CN(C)C(=O)C(=O)c1cn(C)c2cc(Cl)c(C(=O)N3CCC(Cc4ccc(F)cc4)CC3)cc12 | -34.4% (inactive) |
| CCC(C(N)=O)c1ccccc1 (stereo unspecified) | -4.72% (inactive) |
| CC(C)(C)/[N+]([O-])=C/c1ccc(S(=O)(=O)O)cc1S(=O)(=O)O | 8.6% (inactive) |

| Compound | activity change, negative = inhibition |
| --- | --- |
| Cc1cccc(/C=N/Nc2cc(N3CCOCC3)nc(OCCc3ccccn3)n2)c1 | -83.9% (active) |
| Cc1cc2nc3c(=O)[nH]c(=O)nc-3n(C)c2cc1C=O | 9.97% (inactive) and 10.7% (inactive) |
| COC(=O)C1[C@H]2C[C@H]3c4[nH]c5ccccc5c4CCN3C[C@@H]2CC[C@@H]1O (stereo partly specified) | -3.89% (inactive) |
| CNC1CCCN(c2c(F)cc3c(=O)c(C(=O)O)cn(C4CC4)c3c2OC)C1 (stereo unspecified) | 0.884% (inactive) |
| O=C(O)[C@H](Cc1ccc(Nc2nccc3ccncc23)cc1)NC1=C(Br)C(=O)C12CCCCC2 | -35.7% (inactive) |
| C[N+](C)(C)CC(O)CC(=O)O (stereo unspecified) | -0.966% (inactive) |
| O=C(NCc1ccccc1)c1csc(Nc2ccncn2)n1 | -56.6% (inactive) |
| CCCCCCCCCCCCCCCC(=O)OC1C(SC)OC(C(NC(=O)C2CC(CCC)CN2C)C(C)Cl)C(O)C1O (stereo unspecified) | -9.26% (inactive) |
| O=Cc1ccccc1O[C@@H]1O[C@H](CO)[C@H](O)[C@@H](O)[C@H]1O | 4.65% (inactive) |
| COCc1c(C(C)C)nc(C(C)C)c(/C=C/[C@@H](O)C[C@@H](O)CC(=O)O)c1-c1ccc(F)cc1 | -88.4% (active) |
| Cc1[nH]c(=O)c(C#N)cc1-c1ccncc1 | 46.4% (inactive) and 9.05% (inactive) |
| Cc1cc2c(C(C)C)c(O)c(O)c(C=O)c2c(O)c1-c1c(C)cc2c(C(C)C)c(O)c(O)c(C=O)c2c1O | -70.8% (active) and -12.6% (inactive) |
| CS(=O)(=O)c1ccc(-c2nc(-c3ccc(F)cc3)c(-c3ccncc3)[nH]2)cc1 | -5.72% (inactive) |
| CC(=O)[C@H]1CCC2C3CC=C4C[C@@H](O)CC[C@]4(C)C3CC[C@@]21C (stereo partly specified) | 1.09% (inactive) |
| CC(C)(C)CC(C)(C)c1ccc(OCCOCC[N+](C)(C)Cc2ccccc2)cc1 | -84.1% (active) and 4.83% (inactive) |
| C=CCc1cccc(/C=N/NC(=O)CN2CCN(Cc3ccccc3)CC2)c1O | -76.9% (active) and 6.28% (inactive) |
| CN1c2ccccc2C(=O)N2CCc3c([nH]c4ccccc34)C21 (stereo unspecified) | -71.6% (active) |
| CCC(=O)OCC(=O)C1(OC(=O)CC)C(C)CC2C3CCC4=CC(=O)C=CC4(C)C3(Cl)C(O)CC21C (stereo unspecified) | -2.98% (inactive) |
| COc1cc([C@@H]2c3cc4c(cc3C(OC3OC5COC(C)OC5C(O)C3O)C3OCC(=O)[C@@H]32)OCO4)cc(OC)c1O (stereo partly specified) | -24.1% (inactive) |
| COc1cc2c(cc1OC(C)C)[C@H](c1ccc(Cl)cc1)N(c1ccc(N(C)CC3CCC(N4CCN(C)C(=O)C4)CC3)cc1)C(=O)C2 (stereo partly specified) | -56.4% (inactive) |
| CCc1ccccc1OC[C@@H](O)CN[C@H]1CCCc2ccccc21 | 23.1% (inactive) and 15.7% (inactive) |

| Compound | activity change, negative = inhibition |
| --- | --- |
| CC(=O)OCC(=O)[C@@]1(O)CCC2C3CCC4=CC(=O)C=C[C@]4(C)[C@@]3(Cl)[C@@H](Cl)C[C@@]21C (stereo partly specified) | -0.235% (inactive) |
| O=C(c1cncc(Br)c1)N1CCC(N2CCCC2)CC1 | 15.9% (inactive) |
| O=C(O)Cc1nn(Cc2nc3cc(C(F)(F)F)ccc3s2)c(=O)c2ccccc12 | 19.5% (inactive) |
| Cc1ccc2c(Br)cc(Br)c(OC(=O)c3ccccc3)c2n1 | -89.9% (active) |
| COc1ccc2c(=O)c(CC(=O)O)coc2c1 | 4.96% (inactive) |
| Nc1ccn(C[C@@H](CO)OCP(=O)(O)O)c(=O)n1 | -60.1% (inactive) |
| OC[C@H]1O[C@@H](n2cnc3c(NCc4ccco4)ncnc32)[C@H](O)[C@@H]1O | -71.9% (active) |
| CC(=O)O[C@H]1C(=O)[C@@]2(C)C([C@H](OC(=O)c3ccccc3)[C@]3(O)C[C@H](OC(=O)[C@H](O)[C@@H](NC(=O)c4ccccc4)c4ccccc4)C(C)=C1C3(C)C)[C@]1(OC(C)=O)CO[C@@H]1C[C@@H]2O (stereo partly specified) | -86.6% (active) and -77.4% (active) |
| CSCC[C@H](NC(=O)[C@@H](N)Cc1c[nH]c2ccccc12)C(=O)N[C@@H](CC(=O)O)C(=O)N[C@@H](Cc1ccccc1)C(N)=O | 17% (inactive) |
| CCC1OC(=O)[C@H](C)C(=O)[C@H](C)[C@@H](OC2O[C@H](C)C[C@H](N(C)C)[C@H]2O)[C@](C)(OC)C[C@@H](C)C(=O)[C@H](C)[C@H]2N(CCCCn3cnc(-c4cccnc4)c3)C(=O)O[C@@]12C (stereo partly specified) | -5.19% (inactive) |
| OC(c1ccccc1)C1CCN(CCc2ccccc2)CC1 (stereo unspecified) | 5.4% (inactive) and 0.692% (inactive) |
| CCOC(=O)C1CN(Cc2ccccc2)C(=O)C1=O (stereo unspecified) | 16.6% (inactive) and 1.66% (inactive) |
| C[C@@H](Oc1cc(-c2cnn(C3CCNCC3)c2)cnc1N)c1c(Cl)ccc(F)c1Cl | -43.1% (inactive) and -79.1% (active) |
| NC(C(=O)O)[C@@H]1CC(Cl)=NO1 (stereo partly specified) | -82% (active) |
| COC1C(O)[C@@H](O)C(O)C(O)[C@H]1O (stereo partly specified) | 4.8% (inactive) |
| C[C@]12CC[C@@H]3c4ccc(O)cc4C[C@@H](CCCCCCCCCS(=O)CCCC(F)(F)C(F)(F)F)[C@H]3[C@@H]1CC[C@@H]2O (stereo partly specified) | -83.4% (active) |
| CCC(=O)O[C@]1(C(=O)CO)CC[C@H]2[C@@H]3CCC4=CC(=O)CC[C@]4(C)[C@H]3CC[C@@]21C | -9.17% (inactive) |
| COc1cc(N2CCC(N3CCN(C)CC3)CC2)ccc1Nc1ncc(Cl)c(Nc2ccccc2S(=O)(=O)C(C)C)n1 | -84.8% (active) |
| O=c1[nH]ccc2c(S(=O)(=O)N3CCCNCC3)cccc12 | 13.8% (inactive) and 2.48% (inactive) |
| CN(C)CC/C=C1/c2ccccc2Sc2ccc(Cl)cc21 | -62.1% (inactive) and 35.6% (inactive) |
| Nc1nc(=O)n([C@H]2C[C@H](O)[C@@H](CO)O2)cc1F | -94.3% (active) |

| Compound | activity change, negative = inhibition |
| --- | --- |
| c1cc(OCCN2CCCCC2)cc(-c2n[nH]c3ccc(-c4ncn[nH]4)cc23)c1 | -32.3% (inactive) |
| CCCCCCCCCCCCN1CCCCCC1=O | 10.1% (inactive) |
| c1ccc(-c2ccc(C(c3ccccc3)n3ccnc3)cc2)cc1 (stereo unspecified) | -68.3% (inactive) and -81.5% (active) |
| O=C1[C@@H](Cc2ccc(O)cc2)N2C(=O)CCN(C(=O)NCc3ccccc3)[C@H]2CN1Cc1cccc2ccccc12 | 1.58% (inactive) |
| O=c1c(OC2OC(CO)C(O)C(O)C2O)c(-c2ccc(O)c(O)c2)oc2cc(O)cc(O)c12 (stereo unspecified) | -1.42% (inactive) |
| O=C(NCc1cccc(O)c1)Nc1nc(-c2ccncc2)cs1 | -70.8% (active) |
| Oc1ccc(Cl)c2cccnc12 | 17.5% (inactive) and 6.79% (inactive) |
| N#CCC(=O)NN | 10.7% (inactive) |
| C[C@@H]1CC[C@]2(C(=O)O)CC[C@]3(C)C(=CCC4[C@@]5(C)CC[C@H](O)C(C)(C)C5CC[C@]43C)C2[C@H]1C (stereo partly specified) | 8.22% (inactive) |
| O=C(Cc1ccccc1)NO | -1.4% (inactive) |
| CCn1ccnc1CC1COc2ccccc2O1 (stereo unspecified) | 16.5% (inactive) and 6.37% (inactive) |
| CC(C)Cc1ccc([C@@H](C)C(=O)NS(C)(=O)=O)cc1 | 0.904% (inactive) |
| Cc1nc(Cn2cnc3c2c(=O)n(C)c(=O)n3C)no1 | 8.05% (inactive) |
| CCCCCCCCCCCCCCCC[N+](C)(C)CCN(Cc1ccc(OC)cc1)c1ncccn1 | -80.9% (active) |
| NC1(C(=O)O)CC1 | 13.6% (inactive) |
| O=C(/C=C/c1ccccc1)NC(NC(=S)Nc1cccc2cccnc12)C(Cl)(Cl)Cl (stereo unspecified) | 0.586% (inactive) |
| O=C1c2ccccc2CCC1CNCCc1ccc(O)cc1 (stereo unspecified) | 9.23% (inactive) |
| CCOc1ccccc1N=Nc1c(C)[nH]n(-c2nc(-c3ccccc3)cs2)c1=O | -0.237% (inactive) |
